Laboratory results reported in ChEMBL document CHEMBL3988442, “University of Dundee, Small-Polar-MMV Screening Library” (2021).
Hit rate of the full screen: of about 48,000 compounds, about 13,000 (27%) showed an effect of 50% or more. The list shows a part of the results.

system: Wolbachia pipientis; assay: Anti-Wolbachia Cell-Based Screen; type: functional; parameters: scale not given: in the data most compounds retested in dose-response had high values; settings: 5 µM

Structure (SMILES) | Percent Effect [%]
CCn1cnnc1C1CCCN(C(=O)COc2ccc(Cl)cc2)C1 (centres undefined) | 6.691
COC(C)c1noc(CN(C)c2ncccn2)n1 (centres undefined) | -22.13
Cc1cc(-c2ccc(C(C)N3CCOCC3)cc2)cnc1N (centres undefined) | 25.58
CCNC(=O)[C@@H]1C[C@H](NC(=O)c2cc(=O)[nH]c3ccc(C)cc23)CN1C | 116.2
COCC1CN(C(=O)c2ccnnc2)Cc2ncnn2C1 (centres undefined) | 0.09306
CCOc1ccccc1CCN1Cc2ncccc2C1=O | 5.291
CC(=O)N1N=C(c2ccccc2)OC1C(=O)N(C)Cc1ccccc1 (centres undefined) | 105.2
CCn1cnnc1CNC(=O)N1CCN(c2nc(C)c(C)s2)CC1 | 1.256
Cc1ocnc1C(=O)N1CCC2(CC1)c1nc[nH]c1CCN2CC(C)C | 6.768
O=c1ccc2c([nH]1)CCN(S(=O)(=O)c1ccc3c(c1)CCCC3)C2 | -15.49
Cc1ncc(CNC(=O)CCOc2ccccc2)c(C2CCCN2C)n1 (centres undefined) | -4.417
CSCCCN1CCn2nc(CNC(=O)N(C)C)cc2C1 | -17.64
N#Cc1cc(S(N)(=O)=O)ccc1NC1CCc2ccc(F)cc21 (centres undefined) | -1.199
CN(C)CCN1C[C@@H]2CN(S(=O)(=O)c3ccccc3)C[C@@H]2C1=O.O=C(O)C(F)(F)F | 104.5
c1ccc(CN2Cc3ccnn3CC(COCc3cccnc3)C2)nc1 (centres undefined) | -0.5546
CC(C)c1nc(C2CCCN(C(=O)CCc3cscn3)C2)no1 (centres undefined) | 114.7
COc1ccccc1C1(CNc2cn[nH]c(=O)c2Cl)CC1 | 2.708
COc1ccc(C(=O)N(C)Cc2nnc3ccccn23)c(OC)c1OC | 155.5
CC(C)c1nccc(CN(C)Cc2cnn(-c3ccccc3)c2)n1 | 112.3
O=C(O)C(F)(F)F.O=C1NC(c2ccccc2)=N[C@@]12CC[C@@H]1CN(Cc3ccccc3)C[C@@H]12 | 4.255
COc1ccc2c(c1)C(=O)N(C)C1(CCN(CC3CC3)CC1)N2 | -12.56
CN(C(=O)c1cccc(C(=O)NCC(F)(F)F)c1)c1ccccc1 | -5.375
Cc1cncc(C(=O)N2CCOc3nc(C)ccc32)c1 | 1.683

Structure (SMILES) | Percent Effect [%]
Cc1cnn(C2CCCN(C(=O)c3ccnc(-n4cncn4)c3)C2)c1 (centres undefined) | 91.3
Cc1nc(C)n(C2CCCN(C(=O)c3csc(C(C)C)n3)C2)n1 (centres undefined) | -3.924
CO[C@@H]1CCN(Cc2ccoc2)[C@H]1Cc1ccccc1.O=C(O)C(F)(F)F | 118.7
Cc1cc(C)n(CC2CN(c3ccc(C#N)cn3)CCO2)n1 (centres undefined) | 119.8
COCCNC(=O)c1cc(C2CC2)nc2onc(C3CCNC3)c12 (centres undefined) | 98.56
O=C(O)C(F)(F)F.O=C(O)C(F)(F)F.c1cnc(N2CC[C@@H]3O[C@@H](COCc4cccnc4)CC[C@@H]32)nc1 | -9.534
Cc1cnc(N2C[C@H]3C[C@H](C(=O)N(C)C)[C@@H](C2)O3)nc1 | -7.121
O=C(Nc1ccccc1)N1CCC(N2Cc3ncccc3C2=O)CC1 | -2.29
Cc1ccc(OCC2CCCN(CC3CCOCC3)C2)cc1 (centres undefined) | -21.59
Cc1noc(CN(Cc2ccc3c(c2)OCO3)Cc2ccc(C)o2)n1 | 1.784
Cc1ccc(CN2CCC3(CCN(S(=O)(=O)c4ccccc4)C3)C2)o1 (centres undefined) | -12.36
Cc1cccc(CN2CCO[C@@H]3CC(COc4ccccn4)C[C@H]32)n1.O=C(O)C(F)(F)F.O=C(O)C(F)(F)F (some centres undefined) | 94.81
COc1cccc(F)c1C(C)NC(=O)NCCc1ccc(C)nc1 (centres undefined) | 1.538
Cc1nnc(-c2cccc(C#N)c2)n1C1CCCN(C(C)C)C1=O (centres undefined) | 109.2
COCCCOC1CN(C(=O)c2[nH]nc3c2CCCC3)C1 | -6.811
CN(Cc1ccco1)[C@@H]1CN(C(=O)c2ccnnc2)[C@@H]2CCCO[C@H]12.O=C(O)C(F)(F)F | 0.1298
CCN(CC)C(CNC(=O)c1c(C)noc1C(C)C)c1ccsc1 (centres undefined) | 108.9
CCOc1ncc(NC(=O)c2ccco2)c(OCC)n1 | 6.887
CN(c1ncc(C(=O)Nc2ccccc2)c(N)n1)C1CCCCC1 | -11.44
O=C(C[S+]([O-])Cc1ccc(Cl)cc1Cl)N1CCc2sccc2C1 (centres undefined) | -26.03
COCC1CN(C(=O)c2cccc(C)n2)Cc2ncnn2C1 (centres undefined) | -6.948
CNC(=O)c1cc2c(nc1N(C)C)CCN(S(=O)(=O)C1CC1)CC2.O=C(O)C(F)(F)F | -2.828
CCc1nc(C)c(C(=O)N2CCNCC2C(=O)NCc2ccncc2)o1 (centres undefined) | -5.393

Structure (SMILES) | Percent Effect [%]
Cc1ccc([C@]2(O)CC[C@H]3CN(Cc4cccc(F)c4F)C[C@H]32)nc1.O=C(O)CC(O)(CC(=O)O)C(=O)O | 118
CC(C)CN1C(=O)CO[C@@H]2CN(C(=O)NC(C)C)C[C@H]21 | -9.204
CCc1cc(NCc2cc(CC(C)C)on2)n2nccc2n1 | -11.32
CCN1CC(C(=O)NCCOc2ccc3c(c2)OCO3)CC1=O (centres undefined) | 101.2
CN(Cc1ccno1)c1nc(C2CCCC2)nc2c1cnn2C | 93.91
CCN(CC)C(=O)C1CCCN1C(=O)c1cccc(-n2cnnn2)c1 (centres undefined) | 98.96
CC(C)Cn1cncc1Cn1cccc(C(F)(F)F)c1=O | 13.38
CN1CCOC(CNCc2nc(-c3ccccc3)cs2)C1 (centres undefined) | 5.622
O=C(Nc1ccc(F)cc1)C1CNCCN1C(=O)CCO (centres undefined) | -8.613
CC1CCN(C(CNC(=O)Cn2cccn2)c2cccs2)CC1 (centres undefined) | -3.451
O=C(NC[C@H]1OC[C@@H](NCc2ccccn2)[C@@H]1O)N1CCOCC1 | -13.39
CCCc1n[nH]c(C2CN(C(=O)Cc3ccc(C)nc3)CCO2)n1 (centres undefined) | -3.481
O=C(Nc1cc(F)ccc1OCC1CCCO1)N1CCSCC1 (centres undefined) | 95.33
COCCC1(CNC(=O)NCC2CN(C)CCN2C)CCC1 (centres undefined) | -22.96
Cc1ccccc1CN(C)C(=O)CN1CCCC(Cn2cncn2)C1 (centres undefined) | 113.1
O=C(Cn1cccn1)NCC(c1cccs1)N1CCCC1 (centres undefined) | -1.128
Cc1cn2c(n1)CCC(NC(=O)c1cc(Br)cn1C)C2 (centres undefined) | -1.001
Cc1cc(CN2CCC(CNC(=O)c3ccc(C#N)cc3)C2)[nH]n1 (centres undefined) | -6.827
Cn1cc(C2CCCN2c2ncnc3[nH]ccc23)cn1 (centres undefined) | -13.62
Fc1ccc(CN2CCOCC3(CCN(Cc4nccs4)C3)C2)cc1.O=C(O)C(F)(F)F.O=C(O)C(F)(F)F (centres undefined) | 2.438
CC(C)(C)C(=O)NCCn1ccc(-c2ccccn2)n1 | 67.15
CC(N1CCN(C(=O)NCc2cccc(C#N)c2)CC1)C(F)(F)F (centres undefined) | -0.6976
O=C(Cc1cccs1)N1C[C@@H]2CN(Cc3ccoc3)CCO[C@@H]2C1.O=C(O)C(F)(F)F | -6.419

Structure (SMILES) | Percent Effect [%]
O=C(NC1CC1)N1CCc2ccc(=O)n(Cc3cccnc3)c2CC1.O=C(O)C(F)(F)F | -14.38
CNC(=O)c1ncn2c1CN(CCC(C)C)S(=O)(=O)c1ccccc1-2 | 5.918
Cc1ccc(CNCCCNS(C)(=O)=O)c(Br)c1 | 3.842
CCn1cc2c(n1)CN(Cc1cnn(C)c1)CC2COCC1CC1.O=C(O)C(F)(F)F (centres undefined) | 12.58
COC(=O)C1CCN(C(=O)c2cc(Br)ccc2-n2cnnn2)CC1 | 122.5
COCCN1CCC2(CCN(Cc3cccs3)CC2)C1=O.O=C(O)C(F)(F)F | 6.379
O=C(CCCc1cn[nH]c1)N1C[C@@H](CN2CCCCCC2)[C@@H](CO)C1 | 0.3132
CSCCc1n[nH]c2c1CN(S(=O)(=O)c1cn(C)c(C)n1)CC2 | 5.686
c1ccc(OCCN2CCC(c3nnc(-c4cccnc4)o3)CC2)cc1 | 108.1
CC(C(=O)NCCc1cccs1)N1CCC(n2ccnc2)CC1 (centres undefined) | 14.05
CC(C)OC(C)c1nnc(SCC(=O)O)n1-c1ccc(F)cc1F (centres undefined) | 15.24
Cc1cnn(CC(C)NCc2nc(-c3cccnc3)no2)c1 (centres undefined) | 10.95
CC(c1ccccc1F)N(C(=O)CSCC(N)=O)C1CC1 (centres undefined) | -1.119
CCS(=O)(=O)c1ccc(CNc2c(Cl)cccc2C#N)cc1 | -6.207
CC(C)O[C@H]1CN(Cc2cnc3c(-c4ccccc4)cnn3c2)C[C@@H]1O | 3.276
Cc1nn(C)c(C)c1NC(=O)CNc1cc(C(F)(F)F)ccc1F | -4.216
CCN(CC)C(=O)CN1CCC(c2nc(C)c3c(n2)N(C)CCC3)CC1 | 126.4
Cc1nc(CN(C)C2CCCN(c3cccnn3)C2)nc2ccccc12 (centres undefined) | 87.46
Cn1ccc(C(=O)N2CCN(CCc3ccccc3)CC2)cc1=O | -2.355
N#CCCN(c1ccccc1)S(=O)(=O)CC1CCCCO1 (centres undefined) | -2.973
CCC[C@@H]1CN(C(=O)c2ccccc2-c2ccccc2)C[C@H]1N(C)C | -11.45
CC(=O)N1CCN([C@@H]2CCC[C@@H](NC(=O)c3cccnc3)[C@H]2O)CC1 | 122.9
OC(CNCCn1cccn1)COc1ccc(F)cc1 (centres undefined) | 3.915

Structure (SMILES) | Percent Effect [%]
CN(C)C(=O)c1cccc(NC(=O)N2CCCC(C(F)(F)F)C2)c1 (centres undefined) | 13.97
CNC(=O)c1cnc(/C=C/c2cc(OC)cc(OC)c2)s1 | 5.835
Cc1oc(C)c(C(=O)Nc2ccccn2)c1C | 13.13
Cc1oc(-c2ccsc2)nc1CC(=O)NCCS(C)(=O)=O | -2.536
CNCc1cn(CC2CCN(Cc3cccs3)CC2)nn1 | 1.439
CCN(Cc1nc2c(cnn2C)c(=O)[nH]1)c1cccc(Cl)c1 | -0.7695
Cc1nc(C)c(CCN2CCC(Oc3ccccc3F)CC2)s1 | -50.47
O=C(NC1=NCCS1)C1CSCN1C(=O)C1CCCC1 (centres undefined) | -6.178
Cc1cc(C)n(CC2CCCN2C(=O)c2cnn(C)c2C2CC2)n1 (centres undefined) | -2.201
CCN(CC1CCCO1)C(=O)Nc1cc(OC)c(OC)cc1C (centres undefined) | 1.885
Cn1cc(C(=O)N2C[C@@H]3CN(S(C)(=O)=O)CCO[C@@H]3C2)cn1 | 95.46
Cc1ccc(F)cc1S(=O)(=O)Nc1cnc(N2CCCC2)nc1 | 3.743
CCc1n[nH]c(C2CN(C(=O)c3cnc(C)s3)CCO2)n1 (centres undefined) | 1.148
CCCc1nn(C2CCN(C(C)C)C2=O)c(=O)o1 (centres undefined) | -9.274
COc1ccc(Br)c(C(=O)N2CCC(c3n[nH]c(C4CC4)n3)CC2)c1 | 9.985
Cc1nc(CC2CCCN(Cc3nc(N)c4ccccc4n3)C2)no1 (centres undefined) | -1.933
O=C(c1nc(=O)[nH][nH]1)N1CCCC(c2cc(C(F)(F)F)[nH]n2)C1 (centres undefined) | -1.931
CN(CCC(=O)N1CCCC(Cc2cccnc2)C1)Cc1cccnc1 (centres undefined) | 128.2
CC(C)(CNC(=O)C1(c2cccc(Br)c2)CCOCC1)C(=O)O | -13.82
O=C(NC1=NCCCN1c1ccc(Cl)cc1)c1cccc(Cl)c1 | 17.77
CO[C@@H]1CCN(Cc2ccoc2)C[C@@H]1Cc1ccccc1.O=C(O)C(F)(F)F | 89.22
CC(=O)N1C[C@H](NS(=O)(=O)N2CCCC2)[C@@H](c2ccc(C)o2)C1 | -3.445
